# Compounds without any hit were thinned out: in the full panel of roughly 83,000, 20% have a hit.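 The test compound was applied at a single concentration to cells in 96-well plates for 48 hours, and percent growth was recorded.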 Values without a mark were called inactive. Calls of active or inactive are those of the source. The calls were made as follows: active = growth percent below 10; inactive = the rest.
# How the values were obtained:
# Assay in all cases: NCI-60 one-dose screen, 48 h (100 = growth as untreated, 0 = no growth, -100 = all killed)
# Settings in all cases: 10 µM unless noted
# [1] = tested on: DU-145 prostate
# [2] = tested on: K-562 leukemia
# [3] = tested on: MALME-3M melanoma
# [4] = tested on: MDA-MB-231 breast
# [5] = tested on: RXF 393 renal
# [6] = tested on: SF-268 CNS
# [7] = tested on: SF-295 CNS
# [8] = tested on: SF-539 CNS
# [9] = tested on: UACC-257 melanoma
# [10] = tested on: M14 melanoma
# [11] = tested on: HCT-15 colon
# [12] = tested on: HT29 colon
# [13] = tested on: SNB-75 CNS
# [14] = tested on: SNB-19 CNS
# [15] = tested on: U251 CNS
# [16] = tested on: PC-3 prostate
# [17] = tested on: SK-MEL-5 melanoma
# [18] = tested on: UACC-62 melanoma
# [19] = tested on: LOX IMVI melanoma
# [20] = tested on: SK-MEL-28 melanoma
Structure (SMILES),growth [1],growth [2],growth [3],growth [4],growth [5],growth [6],growth [7],growth [8],growth [9],growth [10],growth [11],growth [12],growth [13],growth [14],growth [15],growth [16],growth [17],growth [18],growth [19],growth [20] [%]
CC[C@H](C)[C@H](NC(=O)[C@H]1CCCCN1C)C(=O)N(C)[C@H](C[C@@H](OC(C)=O)c1cccc(C(=O)N[C@@H](Cc2ccccc2)C[C@H](C)C(=O)OC)n1)C(C)C,2.8% (active),5.5% (active),66.7%,2.42% (active),13.1%,13.9%,2.21% (active),-14% (active),47.6%,-8.11% (active),8.45% (active),-5.46% (active),23.5%,33.1%,14.3%,18.9%,-14.5% (active),38.6%,14.6%,–
COc1cc(C=C2C(=O)NC(=O)NC2=O)ccc1O,124%,109%,136%,96.5%,84.4%,106%,101%,101%,87.6%,101%,103%,99.2%,96%,96.7%,98.7%,103%,109%,92.7%,102%,–
Nc1ccc(S(=O)(=O)F)cc1,107%,91.8%,95.2%,117%,100%,99.8%,102%,103%,110%,107%,107%,103%,99.5%,105%,105%,105%,106%,105%,99.4%,–
O=C1CCCCC1CN1CCCCC1 (centres undefined),100%,119%,86.2%,116%,121%,97.7%,97.2%,97%,96.2%,109%,99.9%,85.3%,109%,108%,100%,97.8%,104%,99.4%,95.4%,–
C[C@@]12CCCc3coc(c31)C(=O)c1cc3c(cc12)C(=O)C1=C(NCCS1(=O)=O)C3=O,-91.8% (active),-38.6% (active),-98.2% (active),-23.7% (active),6.73% (active),-1.36% (active),2.57% (active),-63.4% (active),-94.2% (active),-80.9% (active),8.66% (active),-4.92% (active),-87.5% (active),-68.8% (active),-61% (active),-6.62% (active),-98% (active),-68% (active),-42.7% (active),–
COC(=O)C12C3C4C1C1C2C3C41NC(=O)c1csc([C@@H](C[C@H](C(C)C)N(C)C(=O)[C@@H](NC(=O)[C@H]2CCCCN2C)C2CC2)OC(C)=O)n1 (some centres undefined),8.04% (active),8.03% (active),63.9%,4.12% (active),19.7%,25.6%,9.2% (active),-24.4% (active),56%,9.39% (active),12.6%,-16.7% (active),45.3%,39.7%,10.8%,23.5%,-14.7% (active),48%,16.3%,57.8
Cc1ccc(N2CCN(CCC#N)CC2)cc1,101%,110%,70.1%,107%,88%,105%,105%,79.1%,84.5%,98.6%,97.2%,103%,79.5%,87.9%,97.8%,92.5%,82%,98.6%,101%,–

# — PubChem BioAssay (NCI)
